According to PubChem BioAssay (NCI):
Compounds without any hit were thinned out: in the full panel of roughly 79,000, 15% have a hit. Active and inactive are the calls of the source. Rule as the data show it: active = growth inhibition above about 70%; inactive = the rest.

Columns and labels:
[1] = NCI Yeast Anticancer Drug Screen. Data for the rad52 strain (AID 147);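 also: 0% = growth of vehicle-treated control cultures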; details: S. cerevisiae rad52 mutant growth inhibition, active compounds read high
Method in brief: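 Compounds are applied to a genetically defined yeast strain lacking normal DNA damage repair, and inhibition of growth is expressed relative to cultures given vehicle only.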

[2] = NCI Yeast Anticancer Drug Screen. Data for the wt1 strain (AID 149);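 also: 0% = growth of vehicle-treated wt1 cultures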; details: S. cerevisiae wt1 strain (SPY 50644) growth inhibition, active compounds read high
Method in brief: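 Readout: yeast growth inhibition, normalised to vehicle controls, in the wt1 strain exposed to test compounds.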

[3] = NCI Yeast Anticancer Drug Screen. Data for the rad50EPP+ strain (AID 151);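 also: 0% = growth of vehicle-treated control cultures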; details: S. cerevisiae rad50 mutant strain, active compounds read high
Method in brief: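 Compounds were applied to the rad50EPP+ yeast strain, which bears a defined DNA repair alteration, and growth inhibition was determined relative to vehicle-treated cultures.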

[4] = NCI Yeast Anticancer Drug Screen. Data for the mgt1 strain (AID 153); details: S. cerevisiae mgt1 mutant growth inhibition, active compounds read high
Method in brief: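 Strain: mgt1 yeast, one of a set carrying defined DNA damage repair or cell cycle control alterations. Compound-treated growth compared with vehicle.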

[5] = NCI Yeast Anticancer Drug Screen. Data for the rad50 strain (AID 155);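 also: 0% = growth of vehicle-only cultures of the same strain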; details: S. cerevisiae rad50 strain growth inhibition, active compounds read high
Method in brief: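 Compounds were tested on a yeast strain with an engineered DNA damage repair alteration; the reported value is growth inhibition normalised to vehicle treatment.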

[6] = NCI Yeast Anticancer Drug Screen. Data for the mec2-1 strain (AID 157); details: S. cerevisiae mec2-1 strain, active compounds read high
Method in brief: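 Strain: mec2-1 (DNA repair/cell cycle alteration). Compound exposure, then growth measured; inhibition expressed relative to vehicle.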

[7] = NCI Yeast Anticancer Drug Screen. Data for the rad14 strain (AID 159);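 also: 0% = growth of vehicle-treated control cultures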; details: S. cerevisiae rad14 strain growth inhibition, active compounds read high
Method in brief: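 Compound-treated yeast with a defined DNA-repair lesion; growth inhibition normalised to vehicle-treated cultures.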

[8] = NCI Yeast Anticancer Drug Screen. Data for the sgs1 mgt1 strain (AID 161);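 also: 0% = growth of cultures given vehicle only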; details: S. cerevisiae sgs1 mgt1 strain, active compounds read high
Method in brief: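 Test agents were incubated with a DNA-repair-mutant yeast strain. Growth was then read and compared against vehicle-treated controls.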

[9] = NCI Yeast Anticancer Drug Screen. Data for the cln2 rad14 strain (AID 165);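 also: 0% = growth equal to vehicle treated cultures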; details: S. cerevisiae cln2 rad14 strain, active compounds read high
Method in brief: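 Compounds are applied to the cln2 rad14 yeast strain, and growth is then compared with that of vehicle-treated cultures to give inhibition.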

[10] = NCI Yeast Anticancer Drug Screen. Data for the bub3 strain (AID 167); details: S. cerevisiae bub3 mutant strain, active compounds read high
Method in brief: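 Growth of a checkpoint-deficient yeast mutant is measured after compound exposure. Values represent inhibition relative to vehicle.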

[11] = NCI Yeast Anticancer Drug Screen. Data for the wt2 strain (AID 169);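 also: 0% = growth of vehicle-treated yeast cultures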; details: S. cerevisiae wt2 strain growth inhibition, active compounds read high
Method in brief: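 This strain belongs to a panel of yeast strains with defined genetic alterations in DNA damage repair or cell cycle control. Compounds are applied, and growth inhibition is measured against vehicle-treated cultures.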

[12] = NCI Yeast Anticancer Drug Screen. Data for the mlh1 strain (AID 171);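 also: 0% = growth of vehicle-treated control cultures of the same strain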; details: S. cerevisiae mlh1 strain growth inhibition, active compounds read high
Method in brief: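 Growth of the mutant yeast strain after compound exposure, expressed as inhibition relative to vehicle-only controls.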

[13] = NCI Yeast Anticancer Drug Screen. Data for the sgs1 strain (AID 173);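 also: 0% = growth of vehicle-only control cultures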; details: S. cerevisiae sgs1 mutant, active compounds read high
Method in brief: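 Growth of a yeast strain bearing a defined genetic alteration is measured after compound treatment. Inhibition is expressed relative to vehicle-only controls.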

[14] = NCI Yeast Anticancer Drug Screen. Data for the mlh1 rad18 strain (AID 175); details: S. cerevisiae mlh1 rad18 strain growth inhibition, active compounds read high
Method in brief: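 Read-out is yeast growth inhibition, calculated against vehicle-only controls. The compound was applied to a strain engineered with DNA damage repair alterations.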

[15] = NCI Yeast Anticancer Drug Screen. Data for the rad18 strain (AID 177); details: S. cerevisiae rad18 mutant growth inhibition, active compounds read high
Method in brief: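 Growth of the mutant yeast strain after compound exposure, normalised to vehicle-only cultures.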

[16] = NCI Yeast Anticancer Drug Screen. Data for the CLN2oe strain (AID 163);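 also: 0% = growth of vehicle-only control cultures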; details: S. cerevisiae CLN2oe strain, active compounds read high
Method in brief: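 Growth of a genetically modified yeast strain is measured after compound exposure and compared with cultures given vehicle alone.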

[17] = at 5.0 µM (retest, dose inferred, filed as 0.5)
[18] = at 50.0 µM (retest, dose inferred, filed as 5.0)

Measured: growth inhibition

CC(=O)O/C(=C1\C[C@H]2[C@@H]3CC=C4C[C@@H](OC(C)=O)CC[C@]4(C)[C@H]3CC[C@]2(C)C1=O)C(F)(F)F
inactive: [1]; at 1.2 µM -2% | [1]; at 3.7 µM -1% | [1]; at 11.0 µM -5% | [1]; at 33.0 µM -3% | [1]; at 100.0 µM 0% | [2]; at 1.2 µM -1% | [2]; at 3.7 µM 1% | [2]; at 11.0 µM 2% | [2]; at 33.0 µM 0% | [2]; at 100.0 µM 4% | [3]; at 1.2 µM 1% | [3]; at 3.7 µM 6% | [3]; at 11.0 µM 5% | [3]; at 33.0 µM 3% | [3]; at 100.0 µM 1% | [4]; at 1.2 µM 1% | [4]; at 3.7 µM 0% | [4]; at 11.0 µM 1% | [4]; at 33.0 µM 1% | [4]; at 100.0 µM 3% | [5]; at 1.2 µM 3% | [5]; at 3.7 µM -1% | [5]; [17] 18% | [5]; at 11.0 µM 7% | [5]; at 33.0 µM 2% | [5]; [18] 18% | [5]; at 100.0 µM 0% | [6]; at 1.2 µM 2% | [6]; at 3.7 µM 4% | [6]; [17] 19% | [6]; at 11.0 µM 4% | [6]; at 33.0 µM 5% | [6]; [18] 3% | [6]; at 100.0 µM 14% | [7]; at 1.2 µM 1% | [7]; at 3.7 µM -4% | [7]; at 11.0 µM 0% | [7]; at 33.0 µM -7% | [7]; at 100.0 µM 22% | [8]; [17] 2% | [8]; [18] 18% | [9]; [17] 37% | [9]; [18] -1% | [10]; at 1.2 µM -1% | [10]; at 3.7 µM 1% | [10]; [17] -10% | [10]; at 11.0 µM 10% | [10]; at 33.0 µM 3% | [10]; [18] 13% | [10]; at 50.0 µM 61.7% | [10]; at 100.0 µM 6% | [11]; at 1.2 µM -1% | [11]; at 3.7 µM 0% | [11]; at 11.0 µM -2% | [11]; at 33.0 µM -1% | [11]; at 100.0 µM 2% | [12]; at 1.2 µM 4% | [12]; at 3.7 µM 4% | [12]; at 11.0 µM 3% | [12]; at 33.0 µM -20% | [12]; at 100.0 µM 11% | [13]; at 1.2 µM 2% | [13]; at 3.7 µM 3% | [13]; at 11.0 µM 4% | [13]; at 33.0 µM 3% | [13]; at 100.0 µM 2% | [14]; [17] 9% | [14]; [18] 9% | [14]; at 50.0 µM 63.5% | [15]; at 1.2 µM -4% | [15]; at 3.7 µM -3% | [15]; at 11.0 µM 3% | [15]; at 33.0 µM -3% | [15]; at 100.0 µM -6%
active: [5]; at 50.0 µM 76.1% | [6]; at 50.0 µM 80.5% | [8]; at 50.0 µM 77.8% | [9]; at 50.0 µM 94%

Br[Se]c1ccccn1
active: [1]; at 11.0 µM 97% | [1]; at 33.0 µM 99% | [1]; at 100.0 µM 98% | [2]; at 33.0 µM 99% | [2]; at 100.0 µM 99% | [3]; at 11.0 µM 98% | [3]; at 33.0 µM 99% | [3]; at 100.0 µM 98% | [4]; at 11.0 µM 79% | [4]; at 33.0 µM 99% | [4]; at 100.0 µM 99% | [5]; at 3.7 µM 91% | [5]; at 11.0 µM 97% | [5]; at 33.0 µM 98% | [5]; [18] 99% | [5]; at 50.0 µM 99.5% | [5]; at 100.0 µM 98% | [6]; at 11.0 µM 89% | [6]; at 33.0 µM 99% | [6]; [18] 100% | [6]; at 50.0 µM 99.8% | [6]; at 100.0 µM 99% | [7]; at 11.0 µM 99% | [7]; at 33.0 µM 99% | [7]; at 100.0 µM 99% | [8]; [18] 99% | [8]; at 50.0 µM 99.6% | [16]; at 33.0 µM 99% | [16]; at 100.0 µM 99% | [9]; [18] 99% | [9]; at 50.0 µM 98.3% | [10]; [17] 75% | [10]; at 11.0 µM 93% | [10]; at 33.0 µM 98% | [10]; [18] 100% | [10]; at 50.0 µM 99.7% | [10]; at 100.0 µM 98% | [11]; at 11.0 µM 80% | [11]; at 33.0 µM 99% | [11]; at 100.0 µM 99% | [12]; at 11.0 µM 84% | [12]; at 33.0 µM 99% | [12]; at 100.0 µM 99% | [13]; at 11.0 µM 83% | [13]; at 33.0 µM 99% | [13]; at 100.0 µM 99% | [14]; [18] 99% | [14]; at 50.0 µM 99.7% | [15]; at 11.0 µM 96% | [15]; at 33.0 µM 98% | [15]; at 100.0 µM 98%
inactive: [1]; at 1.2 µM 2% | [1]; at 3.7 µM 53% | [2]; at 1.2 µM 2% | [2]; at 3.7 µM 10% | [2]; at 11.0 µM 58% | [3]; at 1.2 µM -9% | [3]; at 3.7 µM 59% | [4]; at 1.2 µM -3% | [4]; at 3.7 µM 12% | [5]; at 1.2 µM 5% | [5]; [17] 44% | [6]; at 1.2 µM 0% | [6]; at 3.7 µM 34% | [6]; [17] 29% | [7]; at 1.2 µM 5% | [7]; at 3.7 µM 36% | [8]; [17] -5% | [16]; at 1.2 µM -11% | [16]; at 3.7 µM 11% | [16]; at 11.0 µM 62% | [9]; [17] 9% | [10]; at 1.2 µM -2% | [10]; at 3.7 µM 20% | [11]; at 1.2 µM 1% | [11]; at 3.7 µM 14% | [12]; at 1.2 µM -1% | [12]; at 3.7 µM 22% | [13]; at 1.2 µM 0% | [13]; at 3.7 µM 23% | [14]; [17] 31% | [15]; at 1.2 µM 1% | [15]; at 3.7 µM 65%
